From PubChem
Cav3 T inh: inhibitors of human Cav3.2 T-type calcium channel. actives 4% (n = 100,000). Cav3.2-expressing cells, Fluo-4 calcium fluorescence FDSS; stronger effect = lower value. B-score at 10 µM;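 active means single-dose well whose peak fluorescence ratio is a statistical outlier from its plate by either plate-standardised score or position-corrected B-score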
Target sequence (O95180 whole entry, looked up): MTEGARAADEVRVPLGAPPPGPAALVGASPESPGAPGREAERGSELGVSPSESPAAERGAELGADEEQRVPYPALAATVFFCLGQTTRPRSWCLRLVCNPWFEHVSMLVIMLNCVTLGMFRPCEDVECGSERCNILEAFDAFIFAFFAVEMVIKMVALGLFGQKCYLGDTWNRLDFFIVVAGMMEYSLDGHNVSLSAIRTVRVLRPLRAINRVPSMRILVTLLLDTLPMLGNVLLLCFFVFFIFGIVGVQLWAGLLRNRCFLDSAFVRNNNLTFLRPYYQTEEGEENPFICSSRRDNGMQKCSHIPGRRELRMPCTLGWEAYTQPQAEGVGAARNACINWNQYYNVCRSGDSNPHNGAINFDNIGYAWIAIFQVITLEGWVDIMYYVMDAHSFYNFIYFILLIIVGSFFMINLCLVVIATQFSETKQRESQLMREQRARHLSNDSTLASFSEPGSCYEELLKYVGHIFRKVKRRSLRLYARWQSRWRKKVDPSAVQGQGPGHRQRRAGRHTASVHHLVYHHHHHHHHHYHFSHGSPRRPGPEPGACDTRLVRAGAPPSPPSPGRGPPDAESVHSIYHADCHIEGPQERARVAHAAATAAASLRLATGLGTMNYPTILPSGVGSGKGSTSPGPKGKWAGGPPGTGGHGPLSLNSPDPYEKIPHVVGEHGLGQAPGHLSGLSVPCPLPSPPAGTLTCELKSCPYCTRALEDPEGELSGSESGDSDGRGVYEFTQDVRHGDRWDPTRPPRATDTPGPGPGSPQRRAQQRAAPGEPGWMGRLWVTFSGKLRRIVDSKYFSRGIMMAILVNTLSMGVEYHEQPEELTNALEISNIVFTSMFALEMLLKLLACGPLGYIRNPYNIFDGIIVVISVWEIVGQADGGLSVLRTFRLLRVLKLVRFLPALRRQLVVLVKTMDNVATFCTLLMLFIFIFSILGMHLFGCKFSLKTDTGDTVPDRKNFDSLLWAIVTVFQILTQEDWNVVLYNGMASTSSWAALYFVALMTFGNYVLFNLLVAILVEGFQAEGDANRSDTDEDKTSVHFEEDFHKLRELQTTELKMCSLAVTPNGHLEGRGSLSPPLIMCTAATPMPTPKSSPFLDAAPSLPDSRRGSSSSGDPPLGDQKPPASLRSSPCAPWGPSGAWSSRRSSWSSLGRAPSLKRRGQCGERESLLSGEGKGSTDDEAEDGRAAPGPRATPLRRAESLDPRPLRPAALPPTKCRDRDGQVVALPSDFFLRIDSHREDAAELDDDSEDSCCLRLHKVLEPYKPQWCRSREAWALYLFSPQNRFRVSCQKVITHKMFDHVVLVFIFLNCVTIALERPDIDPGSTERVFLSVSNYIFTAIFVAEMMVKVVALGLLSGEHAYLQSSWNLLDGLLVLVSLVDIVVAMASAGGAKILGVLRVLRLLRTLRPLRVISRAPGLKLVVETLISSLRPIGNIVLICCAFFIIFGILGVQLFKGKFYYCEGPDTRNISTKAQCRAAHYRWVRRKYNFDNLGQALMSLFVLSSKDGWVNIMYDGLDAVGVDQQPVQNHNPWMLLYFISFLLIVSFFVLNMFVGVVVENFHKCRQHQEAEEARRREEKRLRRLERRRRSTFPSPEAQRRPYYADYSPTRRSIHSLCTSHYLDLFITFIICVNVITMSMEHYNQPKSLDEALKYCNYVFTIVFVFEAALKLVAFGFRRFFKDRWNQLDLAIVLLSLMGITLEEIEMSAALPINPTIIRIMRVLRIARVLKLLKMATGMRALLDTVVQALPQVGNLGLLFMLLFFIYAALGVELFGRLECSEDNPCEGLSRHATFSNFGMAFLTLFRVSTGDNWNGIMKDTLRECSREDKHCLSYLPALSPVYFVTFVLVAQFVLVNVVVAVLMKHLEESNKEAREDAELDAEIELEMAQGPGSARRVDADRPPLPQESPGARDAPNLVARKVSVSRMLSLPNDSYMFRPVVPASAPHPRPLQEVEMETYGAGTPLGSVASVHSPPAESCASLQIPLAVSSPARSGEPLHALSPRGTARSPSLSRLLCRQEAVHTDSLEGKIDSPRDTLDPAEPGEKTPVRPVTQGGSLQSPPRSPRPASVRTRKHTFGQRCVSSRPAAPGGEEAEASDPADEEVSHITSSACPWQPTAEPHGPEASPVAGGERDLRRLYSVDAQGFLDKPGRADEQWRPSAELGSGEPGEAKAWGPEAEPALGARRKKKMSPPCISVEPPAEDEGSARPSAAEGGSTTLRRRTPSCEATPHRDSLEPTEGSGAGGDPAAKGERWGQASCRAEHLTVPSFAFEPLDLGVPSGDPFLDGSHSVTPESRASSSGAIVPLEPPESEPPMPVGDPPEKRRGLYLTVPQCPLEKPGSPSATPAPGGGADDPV
PLAP activator: activates human placental alkaline phosphatase; purified PLAP enzyme, luminescent substrate read-out; stronger effect = higher value; actives 1.2% (n = 96,000); P05187; activation fold at 20 µM; in the data active means activation fold above about 2
PostGolgi yeast: growth inhibition of a yeast mutant, post-Golgi transport screen. post-Golgi transport phenotypic cell assay. inhibition, % at 10 µM. actives 0.9% (n = 98,000);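 further: yeast cells grown in 1536-well plates; yeast grown about 18 h at 30C before absorbance read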
hDAT+cocaine: human DAT dopamine uptake with cocaine, either direction; Q01959; LLC-PK1 hDAT cells, [14C]-dopamine uptake with cocaine IC80; actives deviate in either direction; B-score at 10 µM; actives 1.3% (n = 110,000); AID 449768;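 active means Z score or B-score, a plate-position-corrected score, falls beyond the plate's 99.7% confidence bounds, in either direction; inactive means both scores lie inside the 99.7% bounds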
PostGolgi ctrl: inhibits growth of the yeast control strain | efflux-deficient yeast background strain, growth absorbance A615, 16 h | actives 5% (n = 98,000) | AID 738 | inhibition, % at 10 µM
Large screens that a line does not name were inactive. A selection: hits, their analogues and other compounds. The true share with any hit is near 9.6%. Unless noted, no stated cut-off is given here; in the data, active means inhibition above about 30%; inactive means the rest.

CCN(CC)c1ccc(NC(=O)c2cccc(F)c2)c(C)c1	none
COc1ccc(S(=O)(=O)NCCOc2ccccc2)cc1OC	PostGolgi ctrl 33
CCOC(=O)c1[nH]c(C)c(C(=O)NCc2cccnc2)c1C	none
O=C(Cn1nnc(-c2ccccc2)n1)N=Nc1c(O)[nH]c2ccccc12	none
Cc1cc(C)cc(NC(=O)CSc2nc3c(c(=O)n2C)SC(C)C3)c1 (stereo not given)	none
Cc1nn(Cc2cccc(C(=O)NC34CC5CC(CC(C5)C3)C4)c2)c(C)c1Br	Cav3 T inh -6.37 (no result: PLAP activator, PostGolgi yeast, PostGolgi ctrl)
CN(C)c1ccc2c(c1)OC(N)=C(C#N)C2c1cccc(F)c1 (stereo not given)	PostGolgi ctrl 37 (no result: Cav3 T inh)
CN(C)S(=O)(=O)c1ccc(NC(=O)N2CCN(c3cccc(C(F)(F)F)c3)CC2)cc1	PLAP activator 2.1
Cc1ccccc1CNC(=O)c1ccc(CSCc2ccccc2)cc1	Cav3 T inh -5.9
COC(C/C=C/C(=O)COCc1ccccc1)OC	none (no result: PLAP activator, PostGolgi yeast, PostGolgi ctrl)
O=C(Nc1cccc(-c2cn3cccnc3n2)c1)c1ccc(Br)o1	PostGolgi ctrl 33.4
CC1(c2ccc3c(c2)OCO3)NC(=O)N(CC(=O)Nc2ccc(N3CCOCC3)cc2)C1=O (stereo not given)	none
CCN(CC)C(=O)CSc1nc2c(sc(=S)n2-c2ccccc2)c(=O)n1Cc1ccco1	Cav3 T inh -6.59
O=S(=O)(N1CCCCC1)n1c(Cc2ccccc2)nc2ccccc21	PostGolgi ctrl 37
CCCc1cc(C(=O)NNC(=S)NCc2ccccc2)cs1	Cav3 T inh -7.3
CC(C)(C)NC(=O)CN(C(=O)Cn1nnc(-c2ccccc2F)n1)c1cccc2c1CCCC2	Cav3 T inh -3.1
Cc1ccccc1C(=O)N1CCN(c2ccc(NC(=O)c3ccco3)cc2Cl)CC1	none
COc1cc(-c2nn3c(COc4ccccc4)nnc3s2)cc(OC)c1OC	none (no result: Cav3 T inh)
CCc1ccc(-c2nc(CN3CCC(C(=O)NCCc4ccc(OC)c(OC)c4)CC3)c(C)o2)cc1	PLAP activator 2.4
CC1CCCN(C(=O)COC(=O)c2ccc[nH]c2=O)C1 (stereo not given)	none
COc1ccc(-c2nnc(-c3cccs3)o2)cc1OC	none
CC1=NNC(=O)/C1=C\c1cn(-c2ccccc2)nc1-c1ccc(Cl)cc1	PostGolgi yeast 108.6, PostGolgi ctrl 98.0
COc1ccc(-c2cc(C(F)(F)F)nc(NC3CCCC3)n2)cc1OC	PostGolgi ctrl 34
CSc1nnc(Cn2c(=O)sc3ccccc32)n1-c1ccccc1	none
COc1ccc(F)cc1CN1CCN(c2cc(C)nc3c4c(C)cc(C)nc4nn23)CC1	Cav3 T inh -7.8
Cc1nnsc1C(=O)Nc1cc(Cl)ccc1Cl	none (no result: PLAP activator, PostGolgi yeast, PostGolgi ctrl)
Cc1cc(C)c(NC(=O)CSc2nc3c(c(=O)n2C)SC(C)C3)c(C)c1 (stereo not given)	PostGolgi ctrl 31.2
COc1ccc([N+](=O)[O-])cc1C1NN=C(c2ccccc2O)S1 (stereo not given)	Cav3 T inh -3.68
COc1cc(-c2nn3c(Cc4ccccc4)nnc3s2)cc(OC)c1OC	PostGolgi ctrl 42.5
O=C(Cn1ccc2ccccc2c1=O)NCCC(=O)N1CCN(c2cccc(C(F)(F)F)c2)CC1	none
O=C(c1ccccn1)N1CCN(c2ccc(C(F)(F)F)cn2)CC1	none (no result: PLAP activator, PostGolgi yeast, PostGolgi ctrl)
CCCCOCCCn1cnc2c([nH]c3cc(OC)ccc32)c1=O	none
CC(=O)Nc1nc(C=C(Cl)Cl)cs1	PostGolgi ctrl 33
O=C(c1nn(Cc2ccccc2)c(=O)c2ccccc12)N1CCc2ccccc2C1	Cav3 T inh -4, PostGolgi ctrl 57
Cc1cc(Oc2ccccc2)nc(SCC(=O)Nc2ccc(Cl)cc2Cl)n1	Cav3 T inh -5.8
CCn1c(SCC(=O)OCC(=O)N2c3ccccc3NC(=O)C2(C)C)nnc1-c1ccco1	none
COc1cccc(OC)c1C(=O)N1CCOCC1	none (no result: PLAP activator)
CC(=O)NC1CCCN(O)C(=O)/C=C(\C)CCOC(=O)C(NC(C)=O)CCCN(O)C(=O)/C=C(\C)CCOC(=O)C(NC(C)=O)CCCN(O)C(=O)/C=C(\C)CCOC1=O (stereo not given)	none (no result: PLAP activator, PostGolgi yeast, PostGolgi ctrl)
O=C(Nc1ccc2oc(-c3ccc(Cl)c(Cl)c3)nc2c1)c1ncn[nH]1	PLAP activator 2.6
CCCCCCSc1nnc(-c2cnn(-c3ccccc3)c2-n2cccc2)n1C	Cav3 T inh -8.9, PostGolgi ctrl 61
FC(F)(F)c1cc(-c2ccco2)nc(NCc2cccnc2)n1	none (no result: Cav3 T inh, hDAT+cocaine)
O=C(NC1CCC(NC(=O)C2CCCO2)CC1)C1CCCO1 (stereo not given)	none
